An excerpt weighted towards active compounds, which were near 5.7% of everything screened.
hcDAF12 agonist – H. contortus DAF-12 nuclear receptor activators, primary screen, cell-based, luminescence, HEK293, lit1-tk-luc reporter; HEK293 hcDAF-12 lit1-tk-luc reporter; 0% DMSO, 100% Δ7-dafachronic acid; activation, % at 6.8 µM; 370,000 tested, 1.4% active;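 active means activation above the mean of all tested compounds plus 3 SD, cut at about 5.5% in these data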
hgDAF-12 ag – H. glycines DAF-12 receptor agonists, primary screen, cell-based, luminescence, HEK293, GAL4 fusion, UAS-luciferase | Nuclear hormone receptor DAF-12 (Heterodera glycines), GAL4 fusion | HEK293 GAL4-hgDAF12 UAS-luciferase reporter, agonist luminescence; normalized to butyrate control | activation, % at 6.8 µM | 370,000 tested, 1.8% active;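 active means activation above a cutoff set at the mean of all screened compounds plus 3 SD, cut at about 10% in these data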
AHR act – AHR activators, primary screen, cell-based, luminescence, luciferase reporter, human | AHR-responsive luciferase reporter cells | Aryl hydrocarbon receptor (Homo sapiens), P35869 | AID 2796, 2010 | activation, % at 5 µM | 320,000 tested, 2.5% active; in the data active means activation above about 47%
DAX1 inh-1 – DAX1 (NR0B1) inhibitors, primary screen, cell-based, HEK293, Gal4-DAX1, luciferase luminescence; HEK293 Gal4-DAX1 luciferase reporter; Nuclear receptor subfamily 0 group B member 1 (Homo sapiens), P51843; 340,000 tested, 0.99% active; inhibition, % at 6.75 µM; AID 504766, 2011;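 active means inhibition above the mean over all tested compounds plus 3 SD, cut at about 4.2% in these data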;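 further: inhibition shows as a rise in luminescence from relieved DAX1 repression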
Target sequence (P51843 207-470 limits assumed): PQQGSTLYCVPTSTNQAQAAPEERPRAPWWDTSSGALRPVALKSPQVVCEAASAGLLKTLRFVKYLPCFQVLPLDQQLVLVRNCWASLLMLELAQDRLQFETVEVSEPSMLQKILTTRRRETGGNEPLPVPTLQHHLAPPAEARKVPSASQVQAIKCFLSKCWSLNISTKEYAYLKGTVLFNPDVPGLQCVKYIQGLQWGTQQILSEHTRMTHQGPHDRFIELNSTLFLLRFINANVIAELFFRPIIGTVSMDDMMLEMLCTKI
ssDAF-12 act – S. stercoralis DAF-12 nuclear receptor activators, primary screen, cell-based, luminescence, HEK293, GRIP1 co-expression, lit1-tk-luc; activation, % at 6.8 µM; HEK293 ssDAF-12/GRIP1 lit1-tk-luc reporter; % of 3 µM dafachronic acid response; 370,000 tested, 1% active; Nuclear hormone receptor DAF-12 (Strongyloides stercoralis);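 active means activation above the mean over all tested compounds plus 3 SD, cut at about 0.9% in these data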
DAX1 inh-2 – DAX1 (NR0B1) inhibitors on StAR promoter, primary screen, cell-based, luminescence, SF-1 (NR5A1), full-length DAX-1. HEK293T StAR-luciferase reporter, SF-1/DAX-1 repression relief. inhibition, % at 6.8 µM. 370,000 tested, 1.1% active. AID 652010, 2013;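 active means inhibition above the mean over all tested compounds plus 3 SD, cut at about 3.6% in these data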;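 further: higher inhibition means more luminescence from relief of DAX-1 repression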
hgDAF12 conf – H. glycines DAF-12 receptor agonists, confirmation, cell-based, luminescence, HEK293, GAL4-LBD fusion. 3,300 tested, 80% active. shares compounds with hgDAF-12 ag. activation, % at 6.8 µM. HEK293 GAL4-hgDAF12 luciferase reporter, agonist mode; percent of butyrate response;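 active means mean activation over triplicate wells above the hit cutoff derived from the earlier primary screen, cut at about 11% in these data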
LXR ag 2 – LXR agonists, Gal4 luciferase reporter, confirmation, counter-screen for hgDAF-12 agonist project, cell-based, luminescence, HEK293, H. glycines campaign | 24 h | activation, % at 6.8 µM | 3,300 tested, under 10 active | shares compounds with hgDAF-12 ag;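 active means mean activation of the triplicate above a set limit carried over from the primary screen, none filed active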
Of the large screens only hits and unclear results are named; the others gave an inactive call (follow-up assays come after a bar, where shown).

CN(C)CCCN(C(=O)/C=C/c1cccs1)c1nc2ccc(F)cc2s1	none
O=C(Nc1cccc([N+](=O)[O-])c1)Nc1ccc2c(c1)OCCO2	hgDAF-12 ag 13 | hgDAF12 conf 17 | LXR ag 2 inactive
CCc1c(-c2cccc(OC)c2)ncn1CCc1ccccc1OC	none (no result: AHR act, DAX1 inh-1)
O=C(COC(=O)Cc1ccccc1)NCc1ccc2c(c1)OCO2	none
O=C(NCCc1ccccc1)c1cccc(NC(=O)C2CCC2)c1	none (no result: AHR act)
COc1ccc(Nc2nc(N)nc(CSc3nccn3C)n2)cc1	hgDAF-12 ag 21.2 | hgDAF12 conf 12.6 | LXR ag 2 inactive
CC(C)C[C@@H]1COc2cc(F)ccc2S(=O)(=O)N1	none (no result: AHR act, DAX1 inh-1)
CCOC(=O)/C=C/c1cccc(C)c1O	hgDAF-12 ag 13.8, DAX1 inh-2 4.5 (no result: AHR act, DAX1 inh-1) | hgDAF12 conf 12.2 | LXR ag 2 inactive
Cc1occc1C(=O)N/N=C/c1cnn(C)c1C	hgDAF-12 ag 16 | hgDAF12 conf inactive | LXR ag 2 inactive
O=C(CCC(=O)c1cccs1)Nc1ncccc1O	none
O=C(Nc1ccc2c(c1)OCCO2)c1ccc(Cl)c(Cl)c1	hgDAF-12 ag 14.8, DAX1 inh-1 7.0 | hgDAF12 conf 17.0 | LXR ag 2 inactive
CCCNC(=O)Cn1c2ccccc2c2nc(=O)cc(C)n21	none
C/C(=C\c1ccccc1)C(=O)NCCc1ccccc1	hgDAF-12 ag 19 | hgDAF12 conf 16 | LXR ag 2 inactive
CC1=C(C(=O)N(C(C)C)C(C)C)CC(CC(=O)NC2CC2)C(=O)N1Cc1ccc(F)cc1 (stereo not drawn)	none (no result: AHR act, DAX1 inh-1)
Cc1cc(Nc2ccc(C)c(Cl)c2)nc(N2CCOCC2)n1	none (no result: DAX1 inh-1)
Cn1c(SCC2CCCCC2)nnc1-c1ccco1	hgDAF-12 ag 14.5 (no result: AHR act, DAX1 inh-1) | hgDAF12 conf 14.6 | LXR ag 2 inactive
Cc1ccc(F)cc1CNC(=O)C1CCC(=O)N(C2CC2)C1 (stereo not drawn)	none
S=C(Nc1ccc(Cl)cc1)Nc1cccc2cnccc12	none
CC(C)c1cc(N2CCOCC2)n2ncc(-c3ccccc3)c2n1	none (no result: AHR act)
CN(C)c1ccc(NC(=O)/C=C/c2ccccc2Cl)cc1	hgDAF-12 ag 18.2 | hgDAF12 conf 13.6 | LXR ag 2 inactive
Cc1scc(C(=O)N/N=C/c2ccsc2)c1C	hgDAF-12 ag 18, ssDAF-12 act 1.1 | hgDAF12 conf 17 | LXR ag 2 inactive
O=C(N/N=C/c1cc(O)ccc1[N+](=O)[O-])c1ccc2c(c1)OCCO2	hgDAF-12 ag 17.8, DAX1 inh-2 3.6 | hgDAF12 conf 13.6 | LXR ag 2 inactive
O=C(/C=C/c1ccc(Br)cc1)NC(=O)c1ccccc1O	hgDAF-12 ag 13 | hgDAF12 conf 12 | LXR ag 2 inactive
CCOc1cc(/C=N/NC(=O)Nc2ccccc2)ccc1O	hcDAF12 agonist 6.1, hgDAF-12 ag 13, ssDAF-12 act 3.8 | hgDAF12 conf 11 | LXR ag 2 inactive
Cc1ccc(S(=O)(=O)Nc2ccccc2[N+](=O)[O-])cc1	hgDAF-12 ag 27.8 (no result: AHR act, DAX1 inh-1) | hgDAF12 conf inactive | LXR ag 2 inactive
Cc1ccc(C(=O)N/N=C/c2ccc(N3CCOCC3)cc2)c(C)c1	hgDAF-12 ag 14.4 | hgDAF12 conf inactive | LXR ag 2 inactive
Cc1cccc(NC(=O)c2cccc(NC3=NC4CS(=O)(=O)CC4S3)c2)c1 (stereo not drawn)	none
COc1ccc(NC(=O)c2ccc(C(=O)Nc3ccc(OC)cc3OC)cc2)c(OC)c1	none
Cc1ccc(/C=N/NC(=O)c2ccoc2C)o1	hgDAF-12 ag 14 | hgDAF12 conf inactive | LXR ag 2 inactive
CC(=O)Nc1cccc(C(=O)N/N=C/c2ccccc2F)c1	hgDAF-12 ag 14, DAX1 inh-2 3.7 | hgDAF12 conf 20 | LXR ag 2 inactive
COc1ccc(C(=O)Nc2ccc3c(c2)OCCO3)cc1Br	hgDAF-12 ag 14.7 (no result: AHR act) | hgDAF12 conf 15.1 | LXR ag 2 inactive
COc1ccc2nc(NC(=O)c3ccc(F)cc3)sc2c1	hgDAF-12 ag 14, DAX1 inh-1 4.7 | hgDAF12 conf 13 | LXR ag 2 inactive
Cc1ccc(S(=O)(=O)N2CCCC(C(=O)NCCN3CCC(Cc4ccccc4)CC3)C2)cc1 (stereo not drawn)	none (no result: AHR act, DAX1 inh-1)
OC(c1ccccc1)(c1ccccc1)C1CCN(CCCOc2ccc(-c3cccnc3)cc2)CC1	none (no result: AHR act, DAX1 inh-1)
O=c1c(-c2ccc3c(c2)OCCO3)coc2cc(O)cc(O)c12	hgDAF-12 ag 14 | hgDAF12 conf 15 | LXR ag 2 inactive
COc1cc(/C=N/N2CCOCC2)ccc1OCc1ccccc1	hgDAF-12 ag 18 | hgDAF12 conf inactive | LXR ag 2 inactive
Cc1ccc(C(=O)NCC(=O)OC(C)C(=O)NC2CCCc3ccccc32)cc1 (stereo not drawn)	none
Cc1cccc(C(=O)Nc2ccc(C(=O)N/N=C/c3ccco3)cc2)c1	none
O=C(CNS(=O)(=O)c1cccc2nsnc12)NCCc1ccccc1	none
CSc1ccc(/C=N/NC(=O)c2cccs2)cc1	hcDAF12 agonist 6.3, hgDAF-12 ag 16 (no result: DAX1 inh-1) | hgDAF12 conf 18 | LXR ag 2 inactive
CCc1ccc(C(=O)CN2CCSC2=N)cc1	hcDAF12 agonist 5.6, hgDAF-12 ag 20 | hgDAF12 conf 17 | LXR ag 2 inactive
Cc1ccc(NS(=O)(=O)c2cc(C(=O)O)ccc2Cl)c(C)c1	none
COc1ccc(C(=O)Nc2nc3ccccc3s2)cc1OC	hgDAF-12 ag 19 | hgDAF12 conf 14 | LXR ag 2 inactive
O=C(Nc1ccc2[nH]c(=S)sc2c1)c1ccccc1	hgDAF-12 ag 14, DAX1 inh-2 3.7 | hgDAF12 conf 12 | LXR ag 2 inactive

High-throughput results: PubChem, The Scripps Research Institute Molecular Screening Center
